Measured values as given in PubChem BioAssay (EPA / NIEHS).
Inconclusive results are not listed. Some compounds were tested as several samples or in several runs, with calls that do not always agree. Active and inactive are the calls of the source. How the source made its calls, unless noted: active means hit-call score of the fitted dose curve at least 0.9, where 1 is the maximum; inconclusive means response in the unintended direction; inactive means score below 0.9.

How the values were obtained:
[1] = biological target: Glucocorticoid receptor (Homo sapiens) (UniProt P04150); assay: ATG_GR_TRANS: Attagene TRANS-FACTORIAL HepG2 Assay for human Glucocorticoid Receptor (GR) (AID 2282978); details: HepG2 Attagene TRANS GR reporter, mRNA transcription;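 further: activators score as hits since higher reporter transcript over DMSO is fitted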
Chain of Glucocorticoid receptor (Homo sapiens) (P04150 whole entry, looked up, the tested form may be a part): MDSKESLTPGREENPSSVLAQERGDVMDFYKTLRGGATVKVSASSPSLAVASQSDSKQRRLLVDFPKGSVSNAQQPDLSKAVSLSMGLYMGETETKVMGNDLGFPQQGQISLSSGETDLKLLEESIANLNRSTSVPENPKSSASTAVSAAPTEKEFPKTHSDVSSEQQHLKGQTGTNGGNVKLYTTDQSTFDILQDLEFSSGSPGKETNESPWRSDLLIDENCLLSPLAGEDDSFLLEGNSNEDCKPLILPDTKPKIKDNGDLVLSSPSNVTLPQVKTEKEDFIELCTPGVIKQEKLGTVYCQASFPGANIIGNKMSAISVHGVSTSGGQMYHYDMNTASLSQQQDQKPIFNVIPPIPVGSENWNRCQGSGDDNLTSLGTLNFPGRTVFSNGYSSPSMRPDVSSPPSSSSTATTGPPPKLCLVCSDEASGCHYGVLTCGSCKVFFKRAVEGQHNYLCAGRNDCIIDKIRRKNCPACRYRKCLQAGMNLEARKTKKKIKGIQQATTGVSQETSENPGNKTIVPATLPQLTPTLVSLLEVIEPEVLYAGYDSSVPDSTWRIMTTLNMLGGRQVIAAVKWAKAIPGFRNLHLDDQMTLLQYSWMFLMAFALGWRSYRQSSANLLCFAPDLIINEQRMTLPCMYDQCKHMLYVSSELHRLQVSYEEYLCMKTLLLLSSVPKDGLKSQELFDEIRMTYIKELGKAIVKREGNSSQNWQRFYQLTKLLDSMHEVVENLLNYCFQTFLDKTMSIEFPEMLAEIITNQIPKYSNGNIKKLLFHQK
Procedure, shortened: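 Reporter transcript levels, detected by fluorescence after RT-PCR and capillary electrophoresis, served as the endpoint. HepG2 cells bearing transfected GAL4-UAS reporters responsive to NR-GAL4 chimeras were incubated with compound 24 h; DMSO defined baseline.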

[2] = biological target: Nuclear receptor subfamily 4 group A member 2 (Homo sapiens) (UniProt P43354); assay: ATG_NURR1_TRANS: Attagene TRANS-FACTORIAL HepG2 Assay for human Nuclear Receptor Related Protein 1 (NURR1) (AID 2282985); details: HepG2 Attagene TRANS reporter, mRNA readout
Chain of Nuclear receptor subfamily 4 group A member 2 (Homo sapiens) (P43354 whole entry, looked up, the tested form may be a part): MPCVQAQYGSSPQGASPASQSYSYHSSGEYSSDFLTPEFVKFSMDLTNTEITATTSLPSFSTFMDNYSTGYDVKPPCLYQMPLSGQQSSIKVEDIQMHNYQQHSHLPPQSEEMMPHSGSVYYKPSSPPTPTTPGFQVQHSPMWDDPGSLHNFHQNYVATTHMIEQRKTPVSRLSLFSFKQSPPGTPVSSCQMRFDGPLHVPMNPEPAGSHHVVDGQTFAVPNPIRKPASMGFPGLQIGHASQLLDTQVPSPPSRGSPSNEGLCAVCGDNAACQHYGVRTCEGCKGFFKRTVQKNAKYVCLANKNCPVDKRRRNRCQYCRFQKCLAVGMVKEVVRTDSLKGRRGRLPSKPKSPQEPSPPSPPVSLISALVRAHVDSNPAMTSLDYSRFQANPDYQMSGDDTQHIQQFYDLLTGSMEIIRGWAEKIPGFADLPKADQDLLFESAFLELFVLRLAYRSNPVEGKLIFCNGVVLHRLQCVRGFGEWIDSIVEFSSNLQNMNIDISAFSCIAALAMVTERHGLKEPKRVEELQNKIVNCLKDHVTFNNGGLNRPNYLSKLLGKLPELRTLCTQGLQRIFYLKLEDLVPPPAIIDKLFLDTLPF
Procedure, shortened: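 Chimeric NR-Gal4 fusion activity measured in HepG2 after 24 h treatment. Reporter transcripts detected by RT-PCR and capillary electrophoresis fluorescence; positive-direction curve fitting against DMSO.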

[3] = biological target: human Retinoid X Receptor beta (RXRb), RXRB (gene 6257) (UniProt P28702); assay: ATG_RXRb_TRANS: Attagene TRANS-FACTORIAL HepG2 Assay for human Retinoid X Receptor beta (RXRb) (AID 2283013)
Chain of human Retinoid X Receptor beta (RXRb), RXRB (gene 6257) (P28702 whole entry, looked up, the tested form may be a part): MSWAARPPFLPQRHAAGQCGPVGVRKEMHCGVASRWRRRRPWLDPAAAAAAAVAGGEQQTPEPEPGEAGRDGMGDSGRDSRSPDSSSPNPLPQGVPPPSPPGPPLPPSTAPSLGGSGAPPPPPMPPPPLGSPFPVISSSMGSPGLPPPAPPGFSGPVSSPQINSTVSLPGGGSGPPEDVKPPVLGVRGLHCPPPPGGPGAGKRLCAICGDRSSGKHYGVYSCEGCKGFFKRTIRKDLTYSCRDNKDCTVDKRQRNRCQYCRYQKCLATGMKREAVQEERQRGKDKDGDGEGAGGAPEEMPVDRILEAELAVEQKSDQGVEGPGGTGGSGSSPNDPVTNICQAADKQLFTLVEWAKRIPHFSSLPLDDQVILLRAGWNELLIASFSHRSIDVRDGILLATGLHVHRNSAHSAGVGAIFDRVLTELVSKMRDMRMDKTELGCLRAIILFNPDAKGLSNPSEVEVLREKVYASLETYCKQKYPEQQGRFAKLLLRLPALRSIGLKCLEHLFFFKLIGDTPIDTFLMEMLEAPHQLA
Procedure, shortened: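 Chimeric receptor-Gal4 activity was assessed in transiently transfected human HepG2 cells after 24 h exposure. Transcripts from GAL4-UAS reporters were quantified by fluorescent RT-PCR and capillary electrophoresis, with DMSO as negative control and baseline.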

[4] = CCTE_Harrill_HTTr_Apoptosis_MCF7: CCTE's 6-hour Apoptosis Assessment for the High-Throughput Transcriptomics (HTTr) Platform, in MCF-7 cells cultured in DMEM + 10% fetal bovine serum, Harrill Lab (AID 2284011; active means hit-call score of the fitted dose curve at least 0.9, where 1 is the maximum; inactive means score below 0.9)
Procedure, shortened: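 MCF-7 cells in DMEM + 10% fetal bovine serum were exposed to chemicals for 6 hours over an eight-point dilution series. Caspase-3/7 activation was imaged by high content imaging with CellEvent Caspase 3/7 Green; bidirectional fitting used DMSO as baseline.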

[5] = CCTE_Harrill_HTTr_CellCount_MCF7: CCTE's Cell Proliferation Assessment for the High-Throughput Transcriptomics (HTTr) Platform, Harrill Lab (AID 2284012);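 further: cells exposed to compound for six hours; intended direction is loss of nuclei count meaning fewer cells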
Procedure, shortened: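 Cell count served as viability reporter: loss of Hoechst-stained nuclei, counted by high content imaging, marks decreased growth or survival. Exposure was 6 h in MCF-7 cells across eight concentrations, with DMSO as baseline.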

[6] = biological target: Retinoic acid receptor RXR-alpha (Homo sapiens) (UniProt P19793); assay: OT_NURR1_NURR1RXRa_1440: Odyssey Thera (OT) 24-hour HEK293T Protein Complementation Assay for Nurr1/retinoid X receptor (RXR) (AID 2283386)
Chain of Retinoic acid receptor RXR-alpha (Homo sapiens) (P19793 whole entry, looked up, the tested form may be a part): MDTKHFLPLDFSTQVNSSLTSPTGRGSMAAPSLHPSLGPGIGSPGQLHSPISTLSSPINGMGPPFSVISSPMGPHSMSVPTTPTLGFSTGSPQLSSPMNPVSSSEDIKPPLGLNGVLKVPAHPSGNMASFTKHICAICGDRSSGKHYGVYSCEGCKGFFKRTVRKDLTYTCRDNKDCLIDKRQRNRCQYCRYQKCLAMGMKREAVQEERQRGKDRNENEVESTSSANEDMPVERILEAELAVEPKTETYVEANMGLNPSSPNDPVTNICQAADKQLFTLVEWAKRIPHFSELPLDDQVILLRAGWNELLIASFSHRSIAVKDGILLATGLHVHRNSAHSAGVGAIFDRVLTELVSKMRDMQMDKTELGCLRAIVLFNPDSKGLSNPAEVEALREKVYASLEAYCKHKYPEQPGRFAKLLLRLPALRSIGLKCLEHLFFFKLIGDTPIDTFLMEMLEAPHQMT
Procedure, shortened: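 Steps: fragment-tagged Nurr1 and RXRα expressed in HEK293T; compounds added; after 24 h, complemented reporter quantified by fluorescence intensity; signal increase over DMSO fitted as the single endpoint.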

[7] = biological target: Peroxisome proliferator-activated receptor gamma (Homo sapiens) (UniProt P37231); assay: OT_PPARg_PPARgSRC1_0480: Odyssey Thera (OT) 8-hour Protein-Complementation Assay for Peroxisome Proliferator-activated Receptor Gamma / SRC-1 Co-activator (AID 2283387)
Chain of Peroxisome proliferator-activated receptor gamma (Homo sapiens) (P37231 whole entry, looked up, the tested form may be a part): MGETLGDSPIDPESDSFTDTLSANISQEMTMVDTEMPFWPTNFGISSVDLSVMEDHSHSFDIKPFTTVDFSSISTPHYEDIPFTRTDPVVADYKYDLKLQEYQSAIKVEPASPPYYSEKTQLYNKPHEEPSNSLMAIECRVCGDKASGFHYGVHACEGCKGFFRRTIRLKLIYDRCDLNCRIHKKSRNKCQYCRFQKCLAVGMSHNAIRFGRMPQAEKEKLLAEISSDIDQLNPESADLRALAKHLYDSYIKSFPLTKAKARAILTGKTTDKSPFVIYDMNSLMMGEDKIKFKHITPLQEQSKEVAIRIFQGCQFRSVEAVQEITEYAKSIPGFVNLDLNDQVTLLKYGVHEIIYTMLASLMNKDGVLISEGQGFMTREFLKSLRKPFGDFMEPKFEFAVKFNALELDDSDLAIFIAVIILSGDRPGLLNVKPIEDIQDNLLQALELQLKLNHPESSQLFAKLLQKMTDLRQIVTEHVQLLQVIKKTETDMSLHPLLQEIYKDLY
Procedure, shortened: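 Protein-fragment complementation of split Venus YFP reports PPARg/SRC-1 interaction in HEK293T (transfected 48 h before treatment), exposed 8 h. Readout: N/C fluorescence ratio at 488 nm from imaging, Draq5 for segmentation, positive fit relative to DMSO.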

[8] = biological target: Peroxisome proliferator-activated receptor gamma (Homo sapiens) (UniProt P37231); assay: OT_PPARg_PPARgSRC1_1440: Odyssey Thera (OT) 24-hour Protein-Complementation Assay for Peroxisome Proliferator-activated Receptor Gamma/ SRC-1 Co-activator (AID 2283388)
Procedure, shortened: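 HEK293T cells transiently transfected with PPARg and SRC-1 fused via (Gly4Ser)2 linker to split Venus YFP fragments (IFP1/IFP2) were dosed 24 h; fixed, Draq5-stained, imaged at 488/635 nm; nuclear/cytoplasmic fluorescence ratio scored versus DMSO baseline, gain-of-signal.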

[9] = ACEA_AR_agonist_AUC_viability: ACEA Biosciences xCELLigence Real-Time Cell Analysis on Androgen Receptor Agonism for Viability (AID 2283775)
Procedure, shortened: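 22Rv1 cells; impedance growth kinetics; 8-pt 1:4 dilutions from 100 uM top final, ≤0.5% DMSO; n = 2; 80 h read; AUC viability, loss-of-signal vs DMSO.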

[10] = ACEA_AR_antagonist_AUC_viability: ACEA Biosciences xCELLigence Real-Time Cell Analysis on Androgen Receptor Antagonism for Viability (AID 2283776);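 further: 22Rv1 human prostate cancer cells growing on impedance electrode plates; area under impedance growth curve at 80 h after dosing as viability; hits lower the growth signal relative to DMSO meaning cytotoxicity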
Procedure, shortened: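 Impedance read-out (RT-CES): area under growth curve at 80 h post-dose, loss of signal scored vs DMSO baseline. 22Rv1 cells; 8-pt 1:4 series, top 100 uM final, ≤0.5% DMSO; biological duplicate.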

[11] = ACEA_ER_AUC_viability: ACEA Biosciences xCELLigence Real-Time Cell Analysis on Estrogen Receptor Agonism for Viability (AID 2283782);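 further: hit means loss of impedance signal meaning reduced cell growth or viability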
Procedure, shortened: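 Continuous-exposure impedance cell analysis uses T-47D cells in charcoal-stripped serum, eight 1:4 dilutions topping at 100 uM final, biological duplicate. Area under the growth curve at 80 h is fitted against DMSO baseline.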

[12] = read-out: Intercellular Adhesion Molecule 1 (ICAM1), ICAM1 (gene 3383); assay: BSK_3C_ICAM1: BioMAP Diversity Plus: 3C Assay for Intercellular Adhesion Molecule 1 (ICAM1) Biomarker Activity (AID 2283003; active means hit-call score of the fitted dose curve at least 0.9, where 1 is the maximum; inactive means score below 0.9); details: primary human endothelial cells (HUVEC); actives raise or lower the signal
Procedure, shortened: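 Chemicals are dosed onto primary human umbilical vein endothelium (3C system). After 24 h, ICAM-1 is measured by ELISA, and responses are fitted bidirectionally relative to DMSO.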

[13] = read-out: Monokine induced gamma interferon (MIG), CXCL9 (gene 4283); assay: BSK_3C_MIG: BioMAP Diversity Plus: 3C Assay for Monokine induced gamma interferon (MIG) Biomarker Activity (AID 2283021; active means hit-call score of the fitted dose curve at least 0.9, where 1 is the maximum; inactive means score below 0.9;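 on AC50: MIG protein level measured by immunoassay in the treated endothelial cultures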); details: primary human endothelial cells (HUVEC); actives raise or lower the signal
Procedure, shortened: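 Endothelial primary cells (human umbilical vein) are dosed with test chemical in the 3C system. MIG levels are measured by ELISA at 24 h and fitted in both directions relative to DMSO.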

[14] = biological target: Steroid hormone receptor ERR1 (Homo sapiens) (UniProt P11474); assay: ATG_ERRa_TRANS: Attagene TRANS-FACTORIAL HepG2 Assay for human Estrogen-Related Receptor alpha (ERRa) (AID 2282971); details: HepG2 Attagene TRANS reporter, ERRa transactivation
Chain of Steroid hormone receptor ERR1 (Homo sapiens) (P11474 whole entry, looked up, the tested form may be a part): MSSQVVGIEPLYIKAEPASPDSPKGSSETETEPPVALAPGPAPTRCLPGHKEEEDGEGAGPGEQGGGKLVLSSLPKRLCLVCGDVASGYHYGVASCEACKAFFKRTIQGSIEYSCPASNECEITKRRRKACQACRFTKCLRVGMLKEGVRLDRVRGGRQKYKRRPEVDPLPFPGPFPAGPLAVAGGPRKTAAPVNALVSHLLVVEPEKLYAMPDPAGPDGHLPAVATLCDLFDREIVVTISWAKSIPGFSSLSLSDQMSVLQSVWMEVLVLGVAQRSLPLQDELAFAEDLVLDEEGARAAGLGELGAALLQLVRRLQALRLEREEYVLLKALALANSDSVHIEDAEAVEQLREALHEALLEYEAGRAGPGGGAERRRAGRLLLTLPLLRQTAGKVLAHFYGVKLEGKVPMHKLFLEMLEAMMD
Procedure, shortened: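 HepG2 cells transiently transfected with multiplexed GAL4-UAS reporter units reading chimeric ERRa-Gal4 activity; 24 h compound exposure. Reporter mRNA measured by RT-PCR, 6-FAM labelling, HpaI digest and capillary electrophoresis; gain of signal fitted versus DMSO baseline.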

[15] = biological target: human Phosphatase and Tensin Homolog (PTEN), PTEN (gene 5728) (UniProt P60484); assay: NVS_ENZ_hPTEN: NovaScreen (NVS) Enzymatic Assay for human Phosphatase and Tensin Homolog (PTEN) (AID 2283203)
Chain of human Phosphatase and Tensin Homolog (PTEN), PTEN (gene 5728) (P60484 whole entry, looked up): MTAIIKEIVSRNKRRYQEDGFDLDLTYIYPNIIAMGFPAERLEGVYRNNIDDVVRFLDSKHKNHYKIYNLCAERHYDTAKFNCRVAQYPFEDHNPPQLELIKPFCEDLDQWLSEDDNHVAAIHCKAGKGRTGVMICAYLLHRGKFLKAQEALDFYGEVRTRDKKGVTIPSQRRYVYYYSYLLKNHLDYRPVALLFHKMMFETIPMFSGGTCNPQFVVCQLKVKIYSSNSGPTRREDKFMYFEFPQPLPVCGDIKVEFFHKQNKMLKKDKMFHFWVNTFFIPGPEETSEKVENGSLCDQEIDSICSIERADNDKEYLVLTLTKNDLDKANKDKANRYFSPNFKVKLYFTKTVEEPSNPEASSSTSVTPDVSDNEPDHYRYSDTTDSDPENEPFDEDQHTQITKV
Procedure, shortened: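 Loss of fluorescent product signal after mobility-shift separation reports PTEN activity, recombinant human enzyme, 1 h after compound addition. Single 25 uM duplicate screen, then concentration-response on actives; DMSO baseline.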

Measured: AC50

COC(=O)c1ccccc1S(=O)(=O)NC(=O)Nc1nc(C)cc(C)n1
inactive: [1] | [2] | [3] | [4] | [5]

COc1cc(OC)nc(Oc2cccc(Oc3nc(OC)cc(OC)n3)c2C(=O)O)n1
inactive: [3] | [6] | [7] | [8] | [9] | [10] | [4]

[Cl][Sb]([Cl])[Cl]
inactive: [4] | [5]
active: [11] 87.8 µM

CCCOC(=O)c1ccccc1C(=O)OCCC
inactive: [2] | [12] | [13] | [4]

O=C=Nc1ccccc1
inactive: [14] | [6] | [7] | [8] | [9] | [10] | [11] | [5]

Oc1ccc(Cl)cc1
inactive: [6] | [7] | [8] | [10] | [5]

O=C1Nc2ccc(Cl)cc2C(c2ccccc2)=NC1O (configuration not stated)
inactive: [6] | [7] | [8] | [9] | [10] | [4] | [5]

COc1cc(OC)c(OC)cc1C=O
inactive: [14]

C=Cc1cccc(CCl)c1
inactive: [2] | [3]

O=C(O)CCCc1ccc(N(CCCl)CCCl)cc1
inactive: [12] | [3] | [13] | [5]
active: [12] 20 µM | [13] 32.8 µM

ClCCCCCCCl
inactive: [2] | [3]

CC1(C)C(=O)NC(=O)NC1=O
inactive: [14] | [2] | [3]

Nc1ccc(Cl)c(Cl)c1
active: [10] 1.14 µM
inactive: [6] | [7] | [8] | [9] | [4] | [5]

CC(C)(C)C(=O)CCl
inactive: [14] | [12] | [13] | [5]

CCC(C)c1cc([N+](=O)[O-])cc([N+](=O)[O-])c1OC(=O)C=C(C)C (configuration not stated)
active: [12] 30.4 µM | [13] 35.3 µM
inactive: [1] | [2] | [3]

O=[N+]([O-])C=Cc1ccccc1
inactive: [14] | [11]
active: [12] 7.32 µM | [13] 11.4 µM

CC1CCC(=O)O1 (configuration not stated)
inactive: [14] | [1]
active: [11] 50 µM

CN(C)CCC#N
inactive: [1] | [3] | [11] | [4]

CN(N=O)c1ccccc1
inactive: [14]

N#CC(c1ccccc1)c1ccccc1
inactive: [14] | [2]

Nc1ccccc1C(=O)Oc1ccc2ccccc2c1
inactive: [1] | [3]
active: [11] 24.4 µM

BrCBr
inactive: [1]

Clc1ccc(-c2ccccc2)cc1
inactive: [14] | [1] | [2] | [12] | [13] | [15] | [4] | [5]

O=P(O)(Oc1ccccc1)Oc1ccccc1
inactive: [1] | [6] | [7] | [8]

Nc1cc(Cl)cc(Cl)c1
inactive: [2] | [3] | [6] | [7] | [8] | [9] | [11]

CCCCOC(=O)CCC(=O)OCCCC
inactive: [3]
